The results in this text go back to article PMC5540273 (PLoS ONE, 2017).

Common to all, as to settings: concentration: 1 μM, replicates: in singlicate; n = 1
One experiment deals with T1, p38-beta.
T1 construct: gene MAPK11

A further experiment relates to p38-delta.
A further experiment relates to T2, p38-gamma.
T2 construct: gene MAPK12
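Further: KINOMEscan kinase panel screen.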

As to `CC(C)N1CCC(n2cnc(-c3ccc(F)cc3)c2-c2ccnc(N)n2)CC1` [SB-223132], the “%Inh” value is reported as 23% with p38-beta, 0% with p38-delta and 60% in the experiment on p38-gamma.
Regarding `O=C(Nc1ccccc1)Nc1ccc(Oc2ccc3nccn3n2)cc1`, the “%Inh” value in the experiment on p38-beta is reported as 0%; in the experiment on p38-delta it was 2%; in the experiment on p38-gamma it was 30%.
`Cc1ccc(NC(=O)c2cccc(C#N)c2)cc1-c1ccc(C(=O)Nc2ccncc2)cc1` [GSK1398463]: the “%Inh” value turned out to be 9% with p38-beta, 48% with p38-delta and 26% in the experiment on p38-gamma.
In the same order, the values of `c1ccc(-c2ccc3c(-c4ccnc(Nc5ccc6c(c5)OCCO6)n4)cnn3n2)cc1` [GW818941] are 0%, 26% and 0%.
As to `COc1cc2c(Nc3cccc(NC(=O)c4ccccc4)c3)ncnc2cc1OCCCN1CCOCC1` [GSK223810], the “%Inh” value in the experiment with p38-beta worked out at 89%; with p38-delta, 0%; with p38-gamma, 6%.
Turning to `COc1cc2ncnc(Nc3ccc(OCc4ccccc4Br)c(Cl)c3)c2cc1OC.Cl` [GI261590], the “%Inh” value with p38-beta is given as 0%; with p38-delta it was 54%; in the experiment with p38-gamma, 0%.
`N#Cc1ccc(Oc2ccc(Nc3ncnc4cc[nH]c34)cc2Cl)cc1`: the “%Inh” value in the experiment on p38-beta is 14%; with p38-delta it was 3%; in the experiment on p38-gamma, 10%.
On to `Fc1cccc(COc2ccc(Nc3ncnc4cc[nH]c34)cc2Cl)c1`, for which the “%Inh” value with p38-beta is given as 13%; in the experiment on p38-delta it was 28%; with p38-gamma, 20%.
For the molecule `Cl.Cn1ccc(-c2cccc(Nc3ccnc4cc(-c5nccs5)ccc34)c2)n1` [GW525701], the “%Inh” value in the experiment with p38-beta is given as 0%; in the experiment with p38-delta, 23%; with p38-gamma, 14%.
`Nc1nc(-c2ccc3c(N)n[nH]c3c2)cc(N2CCCCC2)n1` [GSK2228768]: the figures for the “%Inh” value in the experiment on p38-beta, in the experiment on p38-delta and with p38-gamma were 0%, 19% and 0%, respectively.
For `Clc1cccc(-c2nc(Nc3ccncc3)c3ccccc3n2)c1` [GW873004], the “%Inh” value in the experiment on p38-beta worked out at 0%; in the experiment on p38-delta it was 17%; in the experiment on p38-gamma, 0%.
